Common to all, as to assay: DAPPL (digital affinity profiling via proximity ligation, sequencing); 10 mM Tris-HCl pH 7.5, 50 mM NaCl, 1 mM DTT, 4% glycerol, room temperature, 30 min; GST-TFs on glutathione beads, 16-mer random dsDNA library, 0.1% formaldehyde crosslink after washing; high values mean tight binding
Holding throughout (conditions): protein: recombinant; tags: N-terminal GST; dsDNA, one strand shown

Experiment [1] deals with T1, ERF (Homo sapiens, UniProt P50548 1-548).
T1 sequence: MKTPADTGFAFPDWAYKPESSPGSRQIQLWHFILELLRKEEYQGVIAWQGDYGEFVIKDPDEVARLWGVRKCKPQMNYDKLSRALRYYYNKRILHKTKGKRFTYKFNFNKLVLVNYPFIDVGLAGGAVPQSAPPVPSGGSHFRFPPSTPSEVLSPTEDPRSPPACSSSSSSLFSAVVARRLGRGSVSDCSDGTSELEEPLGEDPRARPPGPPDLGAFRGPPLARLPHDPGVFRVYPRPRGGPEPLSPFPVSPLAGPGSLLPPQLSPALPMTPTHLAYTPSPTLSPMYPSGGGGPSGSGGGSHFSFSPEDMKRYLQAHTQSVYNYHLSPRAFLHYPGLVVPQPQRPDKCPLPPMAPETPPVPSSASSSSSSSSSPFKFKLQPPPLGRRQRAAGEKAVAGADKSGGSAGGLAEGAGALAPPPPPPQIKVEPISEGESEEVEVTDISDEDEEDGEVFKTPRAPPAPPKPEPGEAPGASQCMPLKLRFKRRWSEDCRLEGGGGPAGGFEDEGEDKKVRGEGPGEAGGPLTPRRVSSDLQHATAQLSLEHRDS
Put shortly: (§1)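 Binding signal is given per hexamer as its read frequency for a factor divided by its frequency in the tag-only sample. GST-fused human transcription factors were expressed in yeast, captured on glutathione beads, barcoded with DNA and pooled with that sample, then incubated with 200 nmole of a 16-mer random double-stranded DNA library in Tris/NaCl/DTT/glycerol buffer for 30 min at room temperature. The pools were then washed, crosslinked, proximity-ligated, amplified by PCR and sequenced on an Illumina NextSeq500.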

Experiment [2] deals with T2, ETV3L (Homo sapiens, UniProt Q6ZN32 1-361).
T2 sequence: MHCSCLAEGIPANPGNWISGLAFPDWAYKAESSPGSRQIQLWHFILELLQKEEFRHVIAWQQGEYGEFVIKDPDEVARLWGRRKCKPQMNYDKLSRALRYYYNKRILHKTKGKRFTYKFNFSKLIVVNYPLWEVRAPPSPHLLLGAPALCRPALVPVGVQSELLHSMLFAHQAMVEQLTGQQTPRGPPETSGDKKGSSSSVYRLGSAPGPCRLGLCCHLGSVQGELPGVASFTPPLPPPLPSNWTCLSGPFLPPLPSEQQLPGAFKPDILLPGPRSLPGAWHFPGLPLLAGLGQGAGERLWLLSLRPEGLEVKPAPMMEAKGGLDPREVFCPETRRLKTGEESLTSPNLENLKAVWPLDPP
Put shortly:
as §1

Experiment [3] deals with T3, ETS2 (Homo sapiens, UniProt P15036 1-469).
T3 sequence: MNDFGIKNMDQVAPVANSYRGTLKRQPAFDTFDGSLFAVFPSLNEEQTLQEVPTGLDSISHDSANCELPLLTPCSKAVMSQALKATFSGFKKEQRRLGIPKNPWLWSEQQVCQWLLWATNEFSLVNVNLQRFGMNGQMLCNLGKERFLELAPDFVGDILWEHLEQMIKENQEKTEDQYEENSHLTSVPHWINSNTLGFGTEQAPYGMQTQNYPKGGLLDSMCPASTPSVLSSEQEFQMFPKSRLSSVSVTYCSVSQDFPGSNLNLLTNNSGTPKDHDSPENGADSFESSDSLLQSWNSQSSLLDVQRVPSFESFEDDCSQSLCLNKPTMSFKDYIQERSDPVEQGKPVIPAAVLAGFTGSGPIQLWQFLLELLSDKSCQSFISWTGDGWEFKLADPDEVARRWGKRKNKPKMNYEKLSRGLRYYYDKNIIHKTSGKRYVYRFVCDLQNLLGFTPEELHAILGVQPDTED
Put shortly: as §1

Experiment [4] has as its target T4, SPDEF (Homo sapiens, UniProt O95238 1-335).
T4 sequence: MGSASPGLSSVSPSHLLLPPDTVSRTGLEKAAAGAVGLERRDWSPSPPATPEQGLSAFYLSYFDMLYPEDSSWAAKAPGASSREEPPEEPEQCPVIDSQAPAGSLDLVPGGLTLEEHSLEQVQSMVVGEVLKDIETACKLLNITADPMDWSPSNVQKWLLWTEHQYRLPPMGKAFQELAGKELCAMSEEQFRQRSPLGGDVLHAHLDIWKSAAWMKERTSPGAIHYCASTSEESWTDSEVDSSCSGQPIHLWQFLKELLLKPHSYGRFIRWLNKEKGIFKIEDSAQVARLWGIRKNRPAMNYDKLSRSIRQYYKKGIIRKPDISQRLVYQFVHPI
Put shortly:
as §1

In experiment [5] the target is T5, ETV7 (Homo sapiens, UniProt Q9Y603 1-341).
T5 sequence: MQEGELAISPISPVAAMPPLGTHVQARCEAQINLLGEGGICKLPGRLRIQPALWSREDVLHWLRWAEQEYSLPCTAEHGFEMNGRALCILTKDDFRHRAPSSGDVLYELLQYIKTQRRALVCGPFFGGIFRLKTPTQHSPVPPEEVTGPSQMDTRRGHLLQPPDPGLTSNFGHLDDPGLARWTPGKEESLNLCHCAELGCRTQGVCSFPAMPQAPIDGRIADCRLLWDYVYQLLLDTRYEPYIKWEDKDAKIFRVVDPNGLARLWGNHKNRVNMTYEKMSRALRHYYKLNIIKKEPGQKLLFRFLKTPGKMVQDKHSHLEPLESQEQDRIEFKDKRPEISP
Put shortly: as §1

Experiment [6] deals with T6, ELF5 (Homo sapiens, UniProt Q9UKW6-2 1-255).
T6 sequence: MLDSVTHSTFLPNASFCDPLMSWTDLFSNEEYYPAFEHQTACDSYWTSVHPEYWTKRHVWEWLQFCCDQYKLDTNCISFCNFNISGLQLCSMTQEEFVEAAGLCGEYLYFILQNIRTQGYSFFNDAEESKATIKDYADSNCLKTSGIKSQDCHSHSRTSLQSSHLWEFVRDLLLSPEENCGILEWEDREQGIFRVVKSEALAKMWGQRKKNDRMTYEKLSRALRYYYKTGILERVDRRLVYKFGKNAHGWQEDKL
Put shortly:
as §1

Experiment [7] deals with T7, ETV3 (Homo sapiens, UniProt P41162-2 1-143).
T7 sequence: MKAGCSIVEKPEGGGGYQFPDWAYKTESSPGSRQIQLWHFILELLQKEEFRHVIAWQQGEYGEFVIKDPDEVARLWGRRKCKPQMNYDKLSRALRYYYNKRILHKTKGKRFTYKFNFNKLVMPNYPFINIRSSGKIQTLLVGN
Put shortly:
as §1

The target in experiment [8] is ETV6 (Homo sapiens, UniProt P41212 1-452). Put shortly: as §1
Chain of ETV6 (P41212 whole entry): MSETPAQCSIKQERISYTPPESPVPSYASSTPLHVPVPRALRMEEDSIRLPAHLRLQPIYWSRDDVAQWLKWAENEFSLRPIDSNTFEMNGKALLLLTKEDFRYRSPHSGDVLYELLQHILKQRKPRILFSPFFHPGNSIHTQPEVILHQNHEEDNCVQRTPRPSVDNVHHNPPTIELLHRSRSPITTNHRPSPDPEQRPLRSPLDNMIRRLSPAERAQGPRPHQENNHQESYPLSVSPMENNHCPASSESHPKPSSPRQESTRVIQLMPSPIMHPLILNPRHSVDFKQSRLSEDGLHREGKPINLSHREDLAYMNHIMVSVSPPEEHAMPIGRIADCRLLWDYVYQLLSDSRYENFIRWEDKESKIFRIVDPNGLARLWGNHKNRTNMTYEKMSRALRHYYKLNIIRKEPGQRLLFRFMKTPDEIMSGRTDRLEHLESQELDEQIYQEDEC

In the case of TAATAG, the binding signal in experiment [1] was 1.24 fold enrichment (6-mer frequency, TF over GST control); in experiment [2], 1.12 fold enrichment (6-mer frequency, TF over GST control); in experiment [3] it was 1.2 fold enrichment (6-mer frequency, TF over GST control); in experiment [4] it was 1.19 fold enrichment (6-mer frequency, TF over GST control); in experiment [5] it was 1.2 fold enrichment (6-mer frequency, TF over GST control); in experiment [6], 1.15 fold enrichment (6-mer frequency, TF over GST control). The binding signal was 1.15 fold enrichment (6-mer frequency, TF over GST control) in experiment [7] and 1.14 fold enrichment (6-mer frequency, TF over GST control) in experiment [8].

In the case of TATTGA, the binding signal in experiment [1] is 1.12 fold enrichment (6-mer frequency, TF over GST control); in experiment [2], 1.22 fold enrichment (6-mer frequency, TF over GST control); in experiment [3], 1.12 fold enrichment (6-mer frequency, TF over GST control); in experiment [4], 1.17 fold enrichment (6-mer frequency, TF over GST control); in experiment [5] it was 1.14 fold enrichment (6-mer frequency, TF over GST control); in experiment [6], 1.11 fold enrichment (6-mer frequency, TF over GST control). Moreover, the binding signal in experiment [7] was 1.19 fold enrichment (6-mer frequency, TF over GST control); in experiment [8] it was 1.16 fold enrichment (6-mer frequency, TF over GST control).

ATTCTG: the binding signal was 1.38 fold enrichment (6-mer frequency, TF over GST control) in experiment [1]; 1.28 fold enrichment (6-mer frequency, TF over GST control) in experiment [2]; 1.31 fold enrichment (6-mer frequency, TF over GST control) in experiment [3]; 1.27 fold enrichment (6-mer frequency, TF over GST control) in experiment [4]; 1.23 fold enrichment (6-mer frequency, TF over GST control) in experiment [5]; 1.21 fold enrichment (6-mer frequency, TF over GST control) in experiment [6]. The binding signal was 1.26 fold enrichment (6-mer frequency, TF over GST control) in experiment [7] and 1.43 fold enrichment (6-mer frequency, TF over GST control) in experiment [8].

In the case of AATGTC, the binding signal was 1.17 fold enrichment (6-mer frequency, TF over GST control) in experiment [1]; 1.22 fold enrichment (6-mer frequency, TF over GST control) in experiment [2]; 1.27 fold enrichment (6-mer frequency, TF over GST control) in experiment [3]; 1.36 fold enrichment (6-mer frequency, TF over GST control) in experiment [4]; 1.23 fold enrichment (6-mer frequency, TF over GST control) in experiment [5]; 1.38 fold enrichment (6-mer frequency, TF over GST control) in experiment [6]. Further, the binding signal is 1.23 fold enrichment (6-mer frequency, TF over GST control) in experiment [7] and 1.21 fold enrichment (6-mer frequency, TF over GST control) in experiment [8].

Consider TGACCG, for which the binding signal in experiment [1] is 1.41 fold enrichment (6-mer frequency, TF over GST control); in experiment [2], 1.41 fold enrichment (6-mer frequency, TF over GST control); in experiment [3] it was 1.55 fold enrichment (6-mer frequency, TF over GST control); in experiment [4], 1.44 fold enrichment (6-mer frequency, TF over GST control); in experiment [5] it was 1.49 fold enrichment (6-mer frequency, TF over GST control); in experiment [6] it was 1.4 fold enrichment (6-mer frequency, TF over GST control). Also, the binding signal was 1.53 fold enrichment (6-mer frequency, TF over GST control) in experiment [7] and 1.36 fold enrichment (6-mer frequency, TF over GST control) in experiment [8].

As to CTACTC, the binding signal was 1.48 fold enrichment (6-mer frequency, TF over GST control) in experiment [1]; 1.45 fold enrichment (6-mer frequency, TF over GST control) in experiment [2]; 1.34 fold enrichment (6-mer frequency, TF over GST control) in experiment [3]; 1.29 fold enrichment (6-mer frequency, TF over GST control) in experiment [4]; 1.13 fold enrichment (6-mer frequency, TF over GST control) in experiment [5]; 1.29 fold enrichment (6-mer frequency, TF over GST control) in experiment [6]. The binding signal in experiment [7] is 1.25 fold enrichment (6-mer frequency, TF over GST control); in experiment [8] it was 1.3 fold enrichment (6-mer frequency, TF over GST control).

Regarding TGCTAG, the binding signal in experiment [1] was 1.21 fold enrichment (6-mer frequency, TF over GST control); in experiment [2] it was 1.29 fold enrichment (6-mer frequency, TF over GST control); in experiment [3], 1.04 fold enrichment (6-mer frequency, TF over GST control); in experiment [4] it was 1.09 fold enrichment (6-mer frequency, TF over GST control); in experiment [5], 1.16 fold enrichment (6-mer frequency, TF over GST control); in experiment [6], 1.09 fold enrichment (6-mer frequency, TF over GST control). Moreover, the binding signal in experiment [7] is 1.13 fold enrichment (6-mer frequency, TF over GST control); in experiment [8] it was 1.05 fold enrichment (6-mer frequency, TF over GST control).

Take AACGCT: the binding signal in experiment [1] is 1.26 fold enrichment (6-mer frequency, TF over GST control); in experiment [2] it was 1.15 fold enrichment (6-mer frequency, TF over GST control); in experiment [3], 1.13 fold enrichment (6-mer frequency, TF over GST control); in experiment [4] it was 1.2 fold enrichment (6-mer frequency, TF over GST control); in experiment [5], 1.24 fold enrichment (6-mer frequency, TF over GST control); in experiment [6], 1.19 fold enrichment (6-mer frequency, TF over GST control). For the same sequence, the binding signal is 1.24 fold enrichment (6-mer frequency, TF over GST control) in experiment [7] and 1.27 fold enrichment (6-mer frequency, TF over GST control) in experiment [8].

For the origin of these results see paper PMC7862700, “An all-to-all approach to the identification of sequence-specific readers for epigenetic DNA modifications on cytosine”.
